Most compounds without a hit are left out; they make up all but 14% or so of the library.
MARV entry inh – blocks Marburg virus binding to or entry into cells. actives 1.8% (n = 300,000). Potency, µM (doses to about 37.8 µM), most hits filed as inhibitors. Marburg virus pseudotyped entry inhibition, cell reporter; calls by dose curve; tested in HEK293 cells
HCMV antiviral – human cytomegalovirus inhibition. HFF cells, HCMV-luciferase reporter, 72 h; hits give low values. activity change, negative = inhibition, % at 57.5 µM. actives 4.5% (n = 410,000). AID 1259415; in the data active = activity change below about -60%; inconclusive = no clear call, values can overlap the other calls; inactive = above about -39%
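Two-dose cell screen: HFF monolayers treated with compounds and infected with luciferase-expressing HCMV at 1 PFU/cell, 72 h at 37C, then lysed for luciferase measurement.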
HCV inhibitor – HCV inhibition. Huh7.5.1 HCVcc-Cre infection, luciferase reporter, 44 h. actives 3.4% (n = 340,000). Potency, µM (top dose mostly 41.8 µM), usual class: inhibitors. AID 651820
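Luciferase read-out (15 sec integration) after a 15 min room-temperature substrate step quantifies HCVcc-Cre infection. Cells, 1,000 per well, had compound added 4 h post-plating, then virus at ~0.5 moi, and were cultured 44 h.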
Pf growth 96h – P. falciparum growth inhibition at 96 hour, primary screen for plastid delayed-death inhibitors. Potency, µM (series often up to 28.7 µM), actives largely listed as inhibitors. actives 6.9% (n = 320,000). P. falciparum luciferase reporter growth, 96 h
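Plates of compound plus infected erythrocytes (2% hematocrit, 0.05% parasitemia final) incubate 96 hours, 37 C, 5% CO2. Detection reagent added; reduced luminescence from the parasites' luciferase reporter flags inhibition.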
LASV entry inh – blocks Lassa virus binding to or entry into cells | Lassa virus pseudotype entry inhibition, cell reporter | Potency, µM (highest dose often 37.9 µM), usual class: inhibitors | actives 1.2% (n = 300,000) | AID 540256; calls by dose curve; tested in HEK293 cells; also: nearly all actives have a fitted effect of over 50% in size
Pf growth 48h – inhibits P. falciparum growth in the first generation, 48 h. actives 5.9% (n = 310,000). P. falciparum luciferase growth in erythrocytes, 48 h. AID 504832. Potency, µM (doses to about 28.7 µM), actives largely listed as inhibitors
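Firefly luciferase activity from engineered P. falciparum reports growth; inhibitors lower the luminescent signal. Cultures contained 2% hematocrit erythrocytes at 0.1% final parasitemia.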
Each line names hits and unclear results; the compound was inactive in the other large screens; ! = not confirmed by another sample. Unless noted, calls follow the shape of the dose curve; as a rule, active = well fitted inhibition curve with a large enough effect; inconclusive = small, poorly fitted or top-dose-only effect, or another doubt; inactive = no such curve, though single readings can be large or run the other way.

Cc1cccc(C(=O)N2CCC(=O)N([C@H](COCc3cccc(C(F)(F)F)c3)Cc3ccccc3)CC2)c1	none (no result: MARV entry inh, HCV inhibitor, Pf growth 96h, LASV entry inh, Pf growth 48h)
COc1ccc(-n2cnc(N)c2C(=O)c2cccc([N+](=O)[O-])c2)cc1	MARV entry inh inconclusive, HCMV antiviral -67
CC1(c2ccccn2)Nc2ccccc2-c2nc3ccccc3n21 (stereo not drawn)	Pf growth 48h 1.7µM
COc1ccc(CN2CC(=O)N(c3ccccc3OC)C2=S)cc1OC	none (no result: Pf growth 48h)
O=C(c1ccc(Cl)c(Cl)c1)N1CCC(=O)N(C(COCc2ccccc2)Cc2ccccc2)CC1 (stereo not drawn)	HCV inhibitor inconclusive, Pf growth 96h 11.7µM, LASV entry inh inconclusive, Pf growth 48h inconclusive
Cc1cc(C(=O)COC(=O)c2ccc(N)c([N+](=O)[O-])c2)c(C)n1-c1ccc2c(c1)OCO2	HCMV antiviral -74, HCV inhibitor 2µM, Pf growth 96h 4.7µM, Pf growth 48h 13µM
CCc1ccccc1NC(=O)Cn1c(=O)n(Cc2ccccc2)c(=O)c2c(C)c(C(=O)N(C)C)sc21	none (no result: MARV entry inh, HCV inhibitor, Pf growth 96h, Pf growth 48h)
O=C(NCc1ccccc1Cl)[C@H]1CCCN1C(=O)[C@H]1CCCN1C(=O)c1ccccc1	none (no result: MARV entry inh, HCV inhibitor, Pf growth 96h, LASV entry inh, Pf growth 48h)
O=C(c1ccco1)N1CCN(Cc2cccc(F)c2)CC1	none (no result: Pf growth 96h)
COc1cccc(CSc2nnc(-c3ccncc3)n2N)c1	MARV entry inh inconclusive, HCMV antiviral -68.5, LASV entry inh inconclusive
COc1ccc2cc3c(N)nn(C(=O)Cc4ccccc4OC)c3nc2c1	HCV inhibitor inconclusive (no result: MARV entry inh, LASV entry inh, Pf growth 48h)
Cc1ccc(Oc2ccc(S(=O)(=O)N3CCOCC3)cc2C(N)=O)c(-n2nc3ccccc3n2)c1	MARV entry inh inconclusive, HCMV antiviral -85, Pf growth 96h inconclusive, LASV entry inh inconclusive, Pf growth 48h inconclusive
COc1cc(/C=N/NS(=O)(=O)c2ccc3ccccc3c2)ccc1OCc1ccc(C(=O)O)cc1	MARV entry inh 0.89µM, LASV entry inh inconclusive
COc1ccc(N2C(=O)c3cc4ccccc4cc3C2=O)cc1	Pf growth 96h 10.4µM (no result: MARV entry inh, LASV entry inh)
O=C(N1CCC[C@@H]1c1noc2ccccc12)C(F)(F)F	none (no result: MARV entry inh, HCV inhibitor, Pf growth 96h, LASV entry inh, Pf growth 48h)
CC1CCCC(C)N1CCCNC(=O)c1nn(C)c2c1CSc1ccccc1-2 (stereo not drawn)	HCV inhibitor inconclusive, Pf growth 96h inconclusive, Pf growth 48h inconclusive (no result: MARV entry inh, LASV entry inh)
C=CCn1c(C)cc(C(=O)COC(=O)c2ccc(N)c([N+](=O)[O-])c2)c1C	MARV entry inh inconclusive, HCV inhibitor inconclusive, LASV entry inh inconclusive
CC(Oc1ccccc1)C(=O)Nc1ccc(C(=O)OCc2cc(=O)n3ccsc3n2)cc1 (stereo not drawn)	LASV entry inh inconclusive (no result: MARV entry inh, HCV inhibitor, Pf growth 96h, Pf growth 48h)
Cc1cc([N+](=O)[O-])nn1CC(=O)Nc1ccc(Cl)cn1	HCMV antiviral -60
Cc1occc1-c1nnc(SC(C)C(=O)Nc2ccccc2F)o1 (stereo not drawn)	MARV entry inh inconclusive, LASV entry inh 11µM
Cc1ccc2cc3c(N)nn(C(=O)c4cccc(F)c4)c3nc2c1	none (no result: HCV inhibitor, Pf growth 96h, Pf growth 48h)
CCOC(=O)c1c(N)n(C2CC(C)(C)NC(C)(C)C2)c2nc3ccccc3nc12	MARV entry inh inconclusive, Pf growth 96h 9.3µM, LASV entry inh inconclusive, Pf growth 48h 10µM (no result: HCMV antiviral)
CCC(=O)N1N=C2C3CCN(CC3)C2C1c1ccc(C)cc1 (stereo not drawn)	Pf growth 96h 4.1µM
CC(Sc1nnc(-c2ccccc2F)o1)C(=O)Nc1ccc(N2CCOCC2)cc1 (stereo not drawn)	LASV entry inh inconclusive
Cc1ccc2c(c1)Oc1ccc([N+](=O)[O-])cc1C(=O)N2	MARV entry inh inconclusive, Pf growth 96h inconclusive, Pf growth 48h inconclusive
CCOC(=O)c1ccc2c(c1)nc(SCC(=O)c1ccco1)n2CC	MARV entry inh inconclusive, LASV entry inh inconclusive, Pf growth 48h inconclusive
CCCCn1c(NS(=O)(=O)c2ccccc2)c(C(=O)OCC)c2nc3ccccc3nc21	MARV entry inh 4.6µM, HCMV antiviral inconclusive, HCV inhibitor inconclusive, Pf growth 96h inconclusive, LASV entry inh inconclusive, Pf growth 48h 1.7µM
CC(N)C(=O)OC(C)(C)Cc1ccc(Cl)cc1 (stereo not drawn)	MARV entry inh 10µM!, Pf growth 96h inconclusive, LASV entry inh inconclusive
CN1CCN(c2cc(N3CCCC3)c([N+](=O)[O-])cc2F)CC1	HCV inhibitor inconclusive
CCCCn1c(NC(=O)c2ccc(Br)o2)c(C(=O)OCC)c2nc3ccccc3nc21	HCMV antiviral -71, HCV inhibitor inconclusive, Pf growth 48h inconclusive
CCOC(=O)/C=c1\s/c(=C\c2ccccc2C)c(=O)n1CC(=O)NCc1ccc2c(c1)OCO2	Pf growth 96h inconclusive, Pf growth 48h inconclusive
COC(=O)c1ccc(COc2ccccc2/C=N/NS(=O)(=O)c2ccccc2)cc1	MARV entry inh 13µM, HCMV antiviral -86, HCV inhibitor 10µM
COC(=O)c1ccc(CN2CCC(CO)(Cc3ccccc3Cl)CC2)cc1	MARV entry inh inconclusive, Pf growth 96h inconclusive
COc1ccc(CN2CC(=O)N(c3cc(Cl)ccc3OC)C2=S)cc1OC	HCV inhibitor 11µM, Pf growth 48h 9.3µM (no result: MARV entry inh, LASV entry inh)
Cc1ccc(-n2c(N)c(S(=O)(=O)c3ccccc3)c3nc4ccccc4nc32)cc1	HCMV antiviral inconclusive, Pf growth 96h inconclusive
CN1C(=O)NC(c2ccccc2[N+](=O)[O-])C2=C1CCCC2=O (stereo not drawn)	Pf growth 96h 9.3µM, LASV entry inh inconclusive
C=C(C(=O)c1ccccc1)C(c1ccccc1)C(C)C(=O)c1ccccc1 (stereo not drawn)	MARV entry inh inconclusive, HCMV antiviral -89, Pf growth 96h 12µM, LASV entry inh inconclusive, Pf growth 48h inconclusive
COCCn1c(-c2ccc(Br)cc2)nc2oc3cc(OC)ccc3c(=O)c2c1=O	Pf growth 96h inconclusive, Pf growth 48h 8.3µM (no result: MARV entry inh, LASV entry inh)
CC(C)(C)NC(=O)C(c1ccncc1)N(C(=O)Cn1nnc(-c2ccc(F)cc2)n1)c1ccc(F)cc1 (stereo not drawn)	MARV entry inh inconclusive, Pf growth 48h 2.62µM
COc1ccc2cc3c(N)nn(C(=O)c4ccc(F)cc4Cl)c3nc2c1	HCMV antiviral -70 (no result: HCV inhibitor, Pf growth 96h, Pf growth 48h)
CCc1ccc(-n2nc(C)c3c(C)cc(=O)n(CC(=O)Nc4cc(Cl)ccc4OC)c32)cc1	none (no result: MARV entry inh, HCV inhibitor, Pf growth 96h, Pf growth 48h)
COc1ccc(CN2CCN(C(=O)Cc3ccccc3)CC2)cc1OC	none (no result: MARV entry inh, HCV inhibitor, Pf growth 96h, LASV entry inh, Pf growth 48h)
CC1=CC(C)(C)N(S(=O)(=O)c2ccc(F)cc2)c2ccccc21	MARV entry inh inconclusive, Pf growth 48h inconclusive (no result: Pf growth 96h)
O=C(O)c1cc(O)c2c(c1)[C@H]([C@H]1c3cc(C(=O)O)cc(O)c3C(=O)c3c(O[C@@H]4O[C@H](CO)[C@@H](O)[C@H](O)[C@H]4O)cccc31)c1cccc(OC3O[C@H](CO)[C@@H](O)[C@H](O)[C@H]3O)c1C2=O (stereo partly drawn)	HCMV antiviral -101.3, HCV inhibitor 0.355µM! (no result: MARV entry inh, LASV entry inh)
Cc1cccn2c(=O)c(C=NCc3ccco3)c(Nc3ccc(SC(F)F)cc3)nc12	MARV entry inh inconclusive, HCV inhibitor inconclusive, LASV entry inh 9.2µM
Cc1ccc(OCC(=O)N2CCCCC2C)c([N+](=O)[O-])n1 (stereo not drawn)	none (no result: MARV entry inh, Pf growth 96h, LASV entry inh, Pf growth 48h)
COc1ccc(OC)c(CN2CCN(C(=O)Cc3ccccc3)CC2)c1	Pf growth 96h 11.7µM (no result: MARV entry inh, LASV entry inh)
Cc1cc([N+](=O)[O-])nn1CC(=O)Nc1ccccn1	none
Cc1ccc(NC(=O)CN2C(=O)CCc3cc(S(=O)(=O)N4CCOCC4)ccc32)cc1N(C)C	none (no result: MARV entry inh, HCV inhibitor, Pf growth 96h, Pf growth 48h)
CC1CCCC(C)N1CCCNC(=O)c1ccc2c(c1)NC(=O)c1ccccc1S2 (stereo not drawn)	MARV entry inh inconclusive, HCV inhibitor inconclusive, Pf growth 96h inconclusive, Pf growth 48h 4.1µM

From PubChem
